Values joined by “and” are separate entries in the source; they are usually repeats but may differ in a detail not shown here. Equal entries are not always repeated. Records with an inconclusive call do not appear. Active and inactive are the calls of the source. Unless noted, calls follow the shape of the dose curve; as a rule, active = well fitted curve in the direction sought with a large enough effect in the repeat runs; inconclusive = weak or mixed curves; inactive = no such curve, though single readings can be large; an effect the other way counts as inactive or inconclusive.
Legend:
[1] = qHTS assay to identify small molecule agonists of H2AX (AID 1224845; active = well fitted activation curve with a large enough effect in the signal ratio in the repeat runs, not every such curve was filed as active; the % refers to the signal ratio; also: potency is read from the fitted curve at half-maximal effect)
Procedure, shortened: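 Wild-type CHO-K1 cells plated overnight, then exposed 3 hr at 37C to compounds at 15 concentrations (0.76% DMSO). Lysed, then HTRF anti-pH2AX(S139)-cryptate/anti-H2AX-d2 detection after 24 hr at room temperature; emissions 665 and 620 nm.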

[2] = qHTS assay to identify small molecule agonists of the hypoxia (HIF-1) signaling pathway (AID 1224846; active = well fitted activation curve with a large enough effect in the signal ratio in the repeat runs, not every such curve was filed as active; the % refers to the signal ratio)
Procedure, shortened: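 Steps: seed ME-180 HRE-bla cells (2,000/well, 0.5% dialyzed FBS); incubate 5 hrs at 37C; pin-transfer compounds or DMSO; incubate 17 hrs; add LiveBLAzer B/G substrate CCF4-AM; measure reporter activation by FRET.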

[3] = qHTS RealTime-Glo MT Cell Viability Assay in HepG2 cells - 24 hour (AID 1224867); also: nearly all actives have a fitted effect of over 50% in size
Procedure, shortened: (§1)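 Cells + NanoLuc/prosubstrate dispensed (600 cells/well) → 5 h at 37 C/5% CO2 → compounds in DMSO transferred → 40 h incubation at 37 C, luminescence read at 0, 8, 16, 24, 32, 40 h.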

[4] = A CellTox Green Cytotoxicity Assay to monitor cytotoxicity in HEK293 cells - 0 hour (AID 1224869); also: nearly all actives have a fitted effect of over 50% in size
Procedure, shortened: (§2)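 Cytotoxicity was tracked continuously in HEK293 cells by a DNA-binding dye excluded from viable cells. Compounds were transferred in DMSO 5 h after seeding; fluorescence was recorded at intervals up to 40 h.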

[5] = qHTS RealTime-Glo MT Cell Viability Assay in HepG2 cells - 40 hour (AID 1224870); also: nearly all actives have a fitted effect of over 50% in size
Procedure, shortened: (§3)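 HepG2 cells mixed with RealTime-Glo MT reagents (NanoLuc plus cell-permeant prosubstrate) were seeded at 600 cells/well, incubated 5 h at 37 C/5% CO2, then pinned with compounds in DMSO; nonlytic luminescence tracked viability during 40 h treatment.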

[6] = A CellTox Green Cytotoxicity Assay to monitor cytotoxicity in HEK293 cells - 40 hour (AID 1224871); also: nearly all actives have a fitted effect of over 45% in size; also: potency is read from the fitted curve at half-maximal effect
Procedure, shortened: as §2

[7] = qHTS RealTime-Glo MT Cell Viability Assay in HepG2 cells - 8 hour (AID 1224873); also: nearly all actives have a fitted effect of over 55% in size
Procedure, shortened: as §3

[8] = A CellTox Green Cytotoxicity Assay to monitor cytotoxicity in HEK293 cells - 24 hour (AID 1224875); also: nearly all actives have a fitted effect of over 45% in size
Procedure, shortened: as §2

[9] = A CellTox Green Cytotoxicity Assay to monitor cytotoxicity in HepG2 cells - 16 hour (AID 1224876); also: nearly all actives have a fitted effect of over 45% in size
Procedure, shortened: (§4)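 Real-time, homogeneous cytotoxicity readout: dead-cell DNA staining by CellTox Green in HepG2 monolayers, fluorescence measured at timed intervals up to 40 h of continuous compound exposure.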

[10] = qHTS RealTime-Glo MT Cell Viability Assay in HepG2 cells - 32 hour (AID 1224877); also: nearly all actives have a fitted effect of over 55% in size
Procedure, shortened: as §1

[11] = A CellTox Green Cytotoxicity Assay to monitor cytotoxicity in HepG2 cells - 24 hour (AID 1224878); also: nearly all actives have a fitted effect of over 45% in size
Procedure, shortened: as §4

[12] = A CellTox Green Cytotoxicity Assay to monitor cytotoxicity in HepG2 cells - 40 hour (AID 1224879); also: nearly all actives have a fitted effect of over 40% in size
Procedure, shortened: as §4

[13] = qHTS RealTime-Glo MT Cell Viability Assay in HEK293 cells - 0 hour (AID 1224880)
Procedure, shortened: (§5)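 Nonlytic bioluminescent viability monitoring. HEK293 at 600 cells/well with reagent; 5 h settle; compound transfer by pintool; plates held at 37 C and read at set time points.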

[14] = A CellTox Green Cytotoxicity Assay to monitor cytotoxicity in HEK293 cells - 32 hour (AID 1224881); also: nearly all actives have a fitted effect of over 40% in size; also: potency is read from the fitted curve at half-maximal effect
Procedure, shortened: as §2

[15] = qHTS assay to identify small molecule agonists of H2AX - cell viability counter screen (AID 1224847; calls by dose curve; also: nearly all actives have a fitted effect of over 30% in size; also: potency is read from the fitted curve at half-maximal effect)
Procedure, shortened: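 Wild-type CHO-K1 cells (10% FBS medium) were plated overnight at 37C, exposed to compounds at 15 concentrations for 3 hr at 37C (0.76% DMSO final), and viability was read as CellTiter-Glo luminescence after 30 min at room temperature.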

[16] = qHTS RealTime-Glo MT Cell Viability Assay in HEK293 cells - 32 hour (AID 1224868); also: nearly all actives have a fitted effect of over 50% in size; also: potency is read from the fitted curve at half-maximal effect
Procedure, shortened: (§6)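 Tox21 10K qHTS, HEK293, 600 cells/well, RealTime-Glo reagent co-dispensed with cells; 5 h preincubation, compound by pintool, 37 C, luminescence at 0–40 h.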

[17] = qHTS RealTime-Glo MT Cell Viability Assay in HEK293 cells - 40 hour (AID 1224874); conditions: RealTime-Glo luminescence; max response: stronger effect = lower value; also: nearly all actives have a fitted effect of over 50% in size; also: potency is read from the fitted curve at half-maximal effect
Procedure, shortened: as §5

[18] = qHTS assay to identify small molecule antagonists of the estrogen related receptor (ERR) signaling pathway from Tox21 library (AID 1224848); also: nearly all actives have a fitted effect of over 50% in size; also: potency is read from the fitted curve at half-maximal effect
Procedure, shortened: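 Cells: ERR line, 2,000/well; 6 h preincubation 37 C/5% CO2. Cpd in DMSO via pin tool; 18 h, 37 C. ONE-Glo, 30 min RT, luminescence.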

[19] = qHTS assay to identify small molecule agonists of the estrogen related receptor (ERR) signaling pathway from Tox21 library (AID 1224849; calls by dose curve; also: nearly all actives have a fitted effect of over 15% in size); conditions: ERR reporter cell line, ONE-Glo luciferase, 18 h; at 92.4 µM (top of the series) unless noted
Procedure, shortened: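 Agonist signal is luciferase luminescence from an ERR reporter cell line treated 18 h at 37 C with DMSO-dissolved compounds, read 30 min after ONE-Glo addition at room temperature.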

[20] = qHTS RealTime-Glo MT Cell Viability Assay in HEK293 cells - 16 hour (AID 1224872); also: nearly all actives have a fitted effect of over 50% in size; also: potency is read from the fitted curve at half-maximal effect
Procedure, shortened: as §6
% is scaled to controls: 0 for no effect and ±100 for the full control effect.

CCCCCCCCS(=O)C(C)Cc1ccc2c(c1)OCO2 (configuration not stated)
inactive: Potency [1] | Potency [2] | Potency [3] | Potency [4] | Potency [5] | Potency [6] | Potency [7] | Potency [8] | Potency [9] | Potency [10] | Potency [11] | Potency [12] | Potency [13] | Potency [14]

CCCCCCCCCCCCCCCS(=O)(=O)Oc1ccccc1
inactive: Potency [1] | Potency [2] | Potency [15] | Potency [3] | Potency [16] | Potency [4] | Potency [5] | Potency [6] | Potency [7] | max response [17] -18% | Potency [8] | Potency [9] | Potency [10] | Potency [11] | Potency [12] | Potency [13] | Potency [14]

ON=C1CCCC1
inactive: Potency [2] | activity change, positive = activation [19] -71.1% | Potency [3] | Potency [4] | Potency [5] | Potency [6] | Potency [7] | Potency [8] | Potency [9] | Potency [11] | Potency [12] | Potency [14]
active: Potency [1] 104 µM | Potency [18] 39.9 µM | Potency [16] 25.4 µM | Potency [20] 22.6 µM | Potency [17] 22.6 µM

CCCCN(CCCC)C(=O)N(CCCC)CCCC
inactive: Potency [1] | Potency [2] | Potency [3] | Potency [16] | Potency [4] | Potency [5] | Potency [6] | Potency [20] | Potency [7] | max response [17] -2.17% | Potency [8] | Potency [10] | Potency [11] | Potency [12] | Potency [13] | Potency [14]

O=C(Oc1ccccc1)c1ccccc1C(=O)Oc1ccccc1
inactive: Potency [1] | Potency [2] | Potency [3] | Potency [16] | Potency [4] | Potency [5] | Potency [6] | Potency [20] | max response [17] -2.84% | Potency [8] | Potency [10] | Potency [11] | Potency [12] | Potency [13]

CC1=NC(C)OC1C (configuration not stated)
inactive: Potency [1] | Potency [2] | Potency [15] | Potency [3] | Potency [4] | Potency [5] | Potency [6] | Potency [20] | Potency [7] | max response [17] 0.967% | Potency [8] | Potency [9] | Potency [10] | Potency [11] | Potency [12] | Potency [13] | Potency [14]

Cc1nc(-c2ccc3c(c2)CCN(CCC2CCC(NC(=O)/C=C/c4ccc(F)cc4)CC2)CC3)no1 (configuration not stated)
inactive: Potency [1] | Potency [2] | Potency [15] | Potency [3] | Potency [4] | Potency [5] | Potency [7] | Potency [8] | Potency [9] | Potency [10] | Potency [11] | Potency [13]

O=C(c1ccc(O)cc1O)c1ccc(O)cc1O
inactive: Potency [1] | Potency [2] | Potency [3] | Potency [16] | Potency [4] | Potency [5] | Potency [6] | Potency [20] | Potency [7] | max response [17] -12.9% and -13.9% | Potency [8] | Potency [9] | Potency [10] | Potency [11] | Potency [12] | Potency [13] | Potency [14]

CCCCCCCC(=O)[O-].CCCCCCCC(=O)[O-].[Zn+2]
inactive: Potency [1] | Potency [2] | Potency [15] | Potency [3] | Potency [16] | Potency [4] | Potency [5] | Potency [6] | Potency [20] | Potency [7] | max response [17] 9.04% | Potency [8] | Potency [10] | Potency [12] | Potency [13] | Potency [14]

CCC1OCC(COc2ccc(Oc3ccccc3)cc2)O1 (configuration not stated)
active: activity change, positive = activation [19] -1.58%
inactive: Potency [1] | Potency [2] | Potency [18] | Potency [3] | Potency [4] | Potency [5] | Potency [6] | Potency [7] | Potency [8] | Potency [10] | Potency [12] | Potency [14]

C=C(C)C(=O)OCC[N+](C)(C)C
inactive: Potency [1] | Potency [2] | Potency [15] | Potency [3] | Potency [16] | Potency [4] | Potency [5] | Potency [6] | Potency [20] | Potency [7] | max response [17] -0.113% | Potency [9] | Potency [11] | Potency [12] | Potency [13]

CCCC(C)c1ccccc1O (configuration not stated)
active: Potency [15] 80 µM | Potency [6] 49 µM | Potency [14] 49 µM
inactive: Potency [1] | Potency [2] | Potency [3] | Potency [16] | Potency [4] | Potency [5] | Potency [20] | Potency [7] | max response [17] -11.1% | Potency [10] | Potency [13]
